Experimental data reported in PubChem BioAssay (Tox21).
Inconclusive results are not listed. Entries that show only a call come without a potency. Values without a mark were called inactive. Active and inactive are the calls of the source. The call rests on the fitted dose curve; in most records, active means well fitted inhibition curve with a large enough effect in the signal ratio in the repeat runs (not every such curve was filed as active); inconclusive means weak or mixed curves, or effect the other way; inactive means flat fitted curve, though single readings scatter; the % refers to the signal ratio.

Experiment: cAMP Responsive Elements (CRE) small molecule antagonists, cell-based qHTS assay (AID 1963591)
Conditions: CRE-bla HEK293T, beta-lactamase FRET ratio; series mostly up to 92.4 µM
Description: U.S. Tox21 Program National Center for Advancing Translational Sciences [NCATS] Division of Preclinical Innovation [DPI] U.S. Environmental Protection Agency [EPA] National Institutes of Environmental Health Sciences [NIEHS] National Toxicology Program [NTP] U.S. Food and Drug Administration [FDA] Tox21 Assay Overview: CREB (cyclic-AMP Responsive Element Binding Protein) is a cellular transcription factor. It binds to certain DNA sequences called cAMP Responsive Elements (CRE) and regulates the transcription of the genes. […] This cell line can be used to find agonists/antagonists of the cyclic AMP signaling pathway. The activation of the report gene under culture conditions can be detected by fluorescence intensity. This cell line has been used to screen the Tox21 10K compound library to […].
Tox21 Assay Protocol Summary: CRE-bla Hek 293T cells were suspended in assay medium (DMEM containing 10% dialyzed FBS, 0.1 mM NEAA, 1 mM sodium pyruvate and 25 mM HEPES) and dispensed at 2,000 cells/4 uL /well into 1536-well black wall/clear bottom plates using a Multidrop Combi (ThermoFisher Scientific, Waltham, MA) dispenser. After the assay plates were incubated at 37 C/5% CO2 for 18 hrs, 23 nL of compounds dissolved in DMSO, positive controls or DMSO only was transferred to the assay plate by a pintool workstation (Kalypsys, San Diego, CA), followed by addition of 1 […] uL of 1.25uM NKH477 (0.25 uM as final concentration) in assay medium using a Flying Reagent Dispenser (Aurora Discovery, San Diego, CA). The plates were incubated at 37 C and 5% CO2 for 3 hrs. Then 1 uL of LiveBLAzer B/G FRET substrate (Invitrogen, Carlsbad, CA) was added to each well using Bioraptr Flying Reagent Dispenser (FRD, Aurora Discovery, San Diego, CA). The plates were incubated at room temperature for 2 h.
Potency means the concentration at half of the fitted maximal effect.

| Compound | Potency | activity change, negative = inhibition |
| --- | --- | --- |
| Cc1c(N)c(=O)n(-c2ccccc2)n1C | inactive |  |
| C=C(C)C(=O)OCCCCCCCCCCCCCCCCCC |  | -19.6% [at 18.9 µM] |
| Clc1cccc(C(c2ccc3nc[nH]c3c2)n2ccnc2)c1 (stereo not given) | inactive |  |
| CCCCCCCC/C=C\CCCCCCCCO | inactive |  |
| CCCCCCCCCCCCCCCCCBr |  | -5.99% [at 18.9 µM] |
| CCOc1ccccc1OCC1CNCCO1 (stereo not given) | inactive |  |
| S=C(S)NCCNC(=S)S | inactive |  |
| CC(Cc1ccccc1)(NC(=O)CN)c1ccccc1 (stereo not given) | inactive |  |
| CC(C)C(O)(c1ccc(OC(F)(F)F)cc1)c1cncnc1 (stereo not given) | inactive |  |
| Cc1nc2c([nH]1)c(=O)n(C)c(=O)n2Cc1ccco1 | inactive |  |
| NC(CCC(=O)O)C(=O)O (stereo not given) | inactive |  |
| CN(C)CCCN1c2ccccc2Sc2ccc(C(F)(F)F)cc21 | inactive |  |
| COC(C)=O | inactive |  |
| O=C1CCCN1C1CCCCC1 | inactive |  |
| Oc1cccc(-c2c3nc(c(-c4cccc(O)c4)c4ccc([nH]4)c(-c4cccc(O)c4)c4nc(c(-c5cccc(O)c5)c5ccc2[nH]5)CC4)C=C3)c1 | inactive |  |
| Oc1ccc2ccccc2c1 | inactive |  |
| O=S1(=O)N=C(O)c2ccccc21 | inactive |  |
| CN(C)c1ccc(SC#N)cc1 | inactive |  |
| O=[N+]([O-])c1ccc(NCCO)c(OCCO)c1 | inactive |  |
| CCCCCC/C=C\CCCCCCCC(=O)O | inactive |  |

| Compound | Potency | activity change, negative = inhibition |
| --- | --- | --- |
| OCCc1ccncc1 | inactive |  |
| CCO[Si](CCCS)(OCC)OCC | inactive |  |
| CC(=O)CCC1=C(C)CCCC1(C)C | inactive |  |
| COc1ccc(CCO)cc1 | inactive |  |
| SCCOCCOCCS | inactive |  |
| C1CCOC1 | inactive |  |
| C=CCCC(=O)O | inactive |  |
| CC(=O)SCC(CC(=O)c1ccc(C)cc1)C(=O)O (stereo not given) | inactive |  |
| NC(N)=NS(=O)(=O)c1ccc(N)cc1 | inactive |  |
| COc1ccc2nc(S(=O)Cc3ncc(C)c(OC)c3C)[nH]c2c1 (stereo not given) | inactive |  |
| CC[N+](CC)(CC(=O)Nc1c(C)cccc1C)Cc1ccccc1 (tested in a mixture with another compound) | inactive |  |
| Cc1ncc([C@@H](CCCCCCc2ccc3c(n2)NCCC3)CC(=O)O)cn1 | 545 nM (active) |  |
| C/C=C/C=C/C=O | inactive |  |
| O=C(Oc1ccccc1)c1ccc2ccccc2c1O | inactive |  |
| CC(=O)Oc1ccc([N+](=O)[O-])cc1CCl | inactive |  |
| O=C1c2ccccc2C(=O)c2c1ccc(O)c2O | inactive |  |
| FB(F)F | inactive |  |
| OCCOc1cccc(OCCO)c1 | inactive |  |
| C=C1CC[C@H]2C[C@@H]1C2(C)C | inactive |  |
| C[C@H]1COc2c(C3(N)CC3)c(F)cc3c(=O)c(C(=O)O)cn1c23 | inactive |  |
